How the values were obtained:
[1] = system: Human papillomavirus type 1a protein E7 (residues 44-93); test: HPV1a E7 fragment binders on microarrays, primary screen, biochemical, small-molecule microarray, residues 44-93, 635 nm fluorescence (AID 1108); details: small-molecule microarray binding, fluorescence 635 nm; higher = more signal;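 note: E7 fragment applied at 1 µg/mL in TBST for 1 h at 4 C; score combines spot fluorescence with its signal to noise ratio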
[2] = modulators of HCV replicon luciferase signal, primary screen, HCV replication inhibitor project, Huh7 cells, luciferase reporter (AID 1109); details: 48 h, higher = more signal;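 note: huh7 hepatoma cells harbouring a luciferase neomycin HCV replicon reporter; luciferase luminescence as measure of HCV replicon replication; test concentration not given here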
[3] = biological target: Left-right determination factor 2 (Homo sapiens) (UniProt O00292); test: LEFTY2 binders on small-molecule microarrays, primary screen, biochemical, small-molecule microarray, 635 nm fluorescence scan (AID 1110); details: LEFTY2 binding, higher = more signal
Sequence of Left-right determination factor 2 (Homo sapiens) (O00292 whole entry, looked up): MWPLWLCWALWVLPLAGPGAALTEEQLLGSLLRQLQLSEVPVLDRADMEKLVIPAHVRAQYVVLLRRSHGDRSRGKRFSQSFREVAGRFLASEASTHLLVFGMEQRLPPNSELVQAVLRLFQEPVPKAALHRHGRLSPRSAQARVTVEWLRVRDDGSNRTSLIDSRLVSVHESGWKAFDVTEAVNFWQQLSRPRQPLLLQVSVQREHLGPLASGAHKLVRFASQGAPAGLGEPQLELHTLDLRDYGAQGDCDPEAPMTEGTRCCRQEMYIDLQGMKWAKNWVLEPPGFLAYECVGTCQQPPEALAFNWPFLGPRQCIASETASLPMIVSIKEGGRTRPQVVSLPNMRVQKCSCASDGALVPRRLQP

[4] = biological target: Calmodulin-1 (Homo sapiens) (UniProt P0DP23); test: CALM1 binders on microarrays, EGTA buffer, profiling panel, biochemical, small-molecule microarray, Cy5-labelled CALM1 (AID 1111); details: Cy5-CALM1 binding fluorescence, higher = more signal;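 note: labelled calmodulin applied in Tris saline Tween buffer holding calcium plus EGTA and DTT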
[5] = biological target: Calmodulin-1 (Homo sapiens) (UniProt P0DP23); test: calcium-bound CALM1 binders on microarrays, profiling panel, artefact control for SMM control-protein annotation, biochemical, small-molecule microarray, Cy5-labelled CALM1, plus calcium (AID 1112); details: Cy5-CALM1 binding fluorescence, higher = more signal;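 note: score merges spot fluorescence with signal to noise from triplicate slides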
[6] = small-molecule microarray binders of probe aWnt5a, primary screen, biochemical, biotinylated probe, 635/667 nm fluorescence (AID 1113); details: higher = more signal;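 note: score merges 667 nm fluorescence intensity with signal-to-noise per printed feature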
[7] = small-molecule microarray binders of probe aShh, primary screen, biochemical, biotinylated probe, 635/667 nm fluorescence (AID 1114); details: higher = more signal;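 note: probe is biotin-labelled aShh protein from a stem cell growth factor screen; measures binding of labelled protein to compounds printed on the slide; score merges feature fluorescence at 667 nm with signal-to-noise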
[8] = small-molecule microarray binders of probe aNog, primary screen, biochemical, biotinylated probe, 635/667 nm fluorescence (AID 1115); details: higher = more signal;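 note: probe is biotinylated aNog protein used at 0.15 µg/mL for 1 h at 4 C; z-score combines 667 nm fluorescence of each spot with its signal to noise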
[9] = biological target: Torsin-1A-interacting protein 1 (Homo sapiens) (UniProt Q5JTV8); test: LAP1 binders from COS7 cell lysate, primary screen, small-molecule microarray, 635/667 nm fluorescence (AID 1116); details: COS7-hLAP1 lysate binding, 635 nm fluorescence, higher = more signal
Sequence of Torsin-1A-interacting protein 1 (Homo sapiens) (Q5JTV8 whole entry, looked up): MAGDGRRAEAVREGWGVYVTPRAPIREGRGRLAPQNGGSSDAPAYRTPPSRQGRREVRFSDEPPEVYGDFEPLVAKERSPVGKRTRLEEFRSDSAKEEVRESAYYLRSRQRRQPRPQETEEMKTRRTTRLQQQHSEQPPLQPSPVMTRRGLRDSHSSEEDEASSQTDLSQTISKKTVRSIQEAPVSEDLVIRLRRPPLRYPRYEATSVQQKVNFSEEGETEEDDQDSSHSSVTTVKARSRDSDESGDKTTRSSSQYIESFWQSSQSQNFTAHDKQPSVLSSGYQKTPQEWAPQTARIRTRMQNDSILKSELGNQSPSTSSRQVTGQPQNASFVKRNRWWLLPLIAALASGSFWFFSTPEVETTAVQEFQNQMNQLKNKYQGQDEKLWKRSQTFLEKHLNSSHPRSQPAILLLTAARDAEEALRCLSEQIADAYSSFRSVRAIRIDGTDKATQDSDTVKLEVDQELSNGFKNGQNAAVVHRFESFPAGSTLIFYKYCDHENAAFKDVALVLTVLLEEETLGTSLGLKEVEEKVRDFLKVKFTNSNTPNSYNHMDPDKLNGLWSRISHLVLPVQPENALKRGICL

[10] = biological target: Alpha-bungarotoxin (Bungarus multicinctus) (UniProt P60615); test: alpha-bungarotoxin binders on microarray, profiling panel, artefact control for SMM control protein annotation, biochemical, small-molecule microarray, Alexa647 label, 635/667 nm fluorescence (AID 1117); details: alpha-BTX-A647 binding fluorescence, higher = more signal
Sequence of Alpha-bungarotoxin (Bungarus multicinctus) (P60615 whole entry, looked up): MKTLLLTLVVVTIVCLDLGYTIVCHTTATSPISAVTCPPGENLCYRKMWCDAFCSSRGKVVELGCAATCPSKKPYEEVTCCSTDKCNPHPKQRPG

## CC(C)(C)N1CC=CC23O[C@@H]4C=CCCOC(=O)C4[C@H]2C(=O)N(CCCO)[C@@H]3C1=O (stereo not given in full)
[1]
  composite z-score: -0.371
[2]
  z-score: -1.17
[3]
  composite z-score: -0.611
[4]
  composite z-score: -0.801
[5]
  composite z-score: -0.97
[6]
  composite z-score: -0.172
[7]
  composite z-score: -0.0769
[8]
  composite z-score: -0.118
[9]
  composite z-score: 0.0642
[10]
  composite z-score: -1.39

## O=c1c2ccc(Br)cc2nc(-c2ccccc2)n1Cc1cccc(O)c1
[1]
  composite z-score: -0.128
[2]
  z-score: -0.153
[3]
  composite z-score: 0.194
[4]
  composite z-score: 2.32
[5]
  composite z-score: 0.756
[6]
  composite z-score: 0.0438
[7]
  composite z-score: -0.305
[8]
  composite z-score: -0.218
[9]
  composite z-score: 2.51
[10]
  composite z-score: 1.8

## COc1ccc(C(=O)Nc2ccc(CN3C(=O)[C@@]4(O[C@@H](CC(=O)N5Cc6ccccc6C[C@H]5CO)[C@H]([Si](C)(C)c5ccc(OC)cc5)[C@H]4C)c4ccccc43)cc2)cc1
[1]
  composite z-score: 1.1
[2]
  z-score: -3.84
[3]
  composite z-score: 0.804
[4]
  composite z-score: 0.0063
[5]
  composite z-score: -0.613
[6]
  composite z-score: -0.119
[7]
  composite z-score: 0.0121
[8]
  composite z-score: -0.24
[9]
  composite z-score: 1.21
[10]
  composite z-score: 1.3

## COc1cc(NN2C(C(O)c3ccc(I)cc3)C=CC3C(=O)N(C)C(=O)C32)cc(OC)c1OC (stereo not given)
[1]
  composite z-score: 0.539
[2]
  z-score: -1.32
[3]
  composite z-score: -0.379
[4]
  composite z-score: 0.143
[5]
  composite z-score: 0.476
[6]
  composite z-score: 0.0077
[7]
  composite z-score: 0.289
[8]
  composite z-score: -0.0247
[9]
  composite z-score: 0.917
[10]
  composite z-score: -0.161

## COC(=O)C(CC#Cc1ccc2c(c1)[C@]1(C(=O)N2)[C@H](c2ccc(OCCO)cc2)N2[C@H](c3ccccc3)[C@H](c3ccccc3)OC(=O)[C@H]2[C@@H]1C(=O)O)C(=O)OC
[1]
  composite z-score: 0.324
[2]
  z-score: -0.442
[3]
  composite z-score: 0.431
[4]
  composite z-score: 1.23
[5]
  composite z-score: 0.707
[6]
  composite z-score: 0.0438
[7]
  composite z-score: 0.446
[8]
  composite z-score: 0.812
[9]
  composite z-score: 2.1
[10]
  composite z-score: 1.83

## CCCC[C@@H](O)C1=C(COc2ccccc2)Cn2c(=O)n(-c3ccccc3)c(=O)n2[C@H]1CO
[1]
  composite z-score: -0.616
[2]
  z-score: -1.52
[3]
  composite z-score: 0.0253
[4]
  composite z-score: -0.634
[5]
  composite z-score: -0.116
[6]
  composite z-score: -0.124
[7]
  composite z-score: -0.248
[8]
  composite z-score: -0.182
[9]
  composite z-score: -0.222
[10]
  composite z-score: -1.62

## CC(C)C[C@H]1NC(=O)[C@H](C)NC(=O)[C@@]23C(=O)N[C@@H](Cc4ccccc4)C2[C@H](C)[C@@]2(C)O[C@H]2C3/C=C/C/C=C\CNC1=O (stereo not given in full)
[1]
  composite z-score: 0.84
[2]
  z-score: -0.201
[3]
  composite z-score: -0.206
[4]
  composite z-score: -0.893
[5]
  composite z-score: -0.806
[6]
  composite z-score: -0.166
[7]
  composite z-score: -0.123
[8]
  composite z-score: 0.202
[9]
  composite z-score: 0.462
[10]
  composite z-score: -0.086

## COC(=O)[C@]1(Cc2ccccc2N=[N+]=[N-])N=C(c2ccc(OCCCO)cc2)O[C@@H]1c1ccccc1
[1]
  composite z-score: -0.296
[2]
  z-score: -3.3
[3]
  composite z-score: -0.96
[4]
  composite z-score: 0.279
[5]
  composite z-score: 0.41
[6]
  composite z-score: 0.0831
[7]
  composite z-score: -0.111
[8]
  composite z-score: 0.534
[9]
  composite z-score: 0.738
[10]
  composite z-score: 0.41

## CN(C)C(=O)[C@@]1(CCC(=O)OC(C)(C)C)N=C(c2ccc(OCCCO)cc2)O[C@H]1c1ccccc1N=[N+]=[N-]
[1]
  composite z-score: 1.54
[2]
  z-score: 1.58
[3]
  composite z-score: 0.494
[4]
  composite z-score: 1.61
[5]
  composite z-score: 0.727
[6]
  composite z-score: 0.0839
[7]
  composite z-score: 0.246
[8]
  composite z-score: 0.948
[9]
  composite z-score: 2.15
[10]
  composite z-score: 2.63

## COCCCNC(=O)[C@@]1(Cc2ccccc2I)c2ccccc2C(=O)N(Cc2ccccc2Cl)[C@H]1c1ccc(CO)cc1
[1]
  composite z-score: 1.16
[2]
  z-score: -1.36
[3]
  composite z-score: 0.365
[4]
  composite z-score: 1.32
[5]
  composite z-score: 0.101
[6]
  composite z-score: 0.0101
[7]
  composite z-score: -0.154
[8]
  composite z-score: -0.364
[9]
  composite z-score: 0.164
[10]
  composite z-score: 0.752

## C=C(/C(=C/C[C@@H](OC(=O)c1ccncc1)c1ccccc1OCCO)c1cnc2ccccc2c1)C(C)C
[1]
  composite z-score: 1.4
[2]
  z-score: -4.46
[3]
  composite z-score: 0.935
[4]
  composite z-score: 0.273
[5]
  composite z-score: -0.531
[6]
  composite z-score: 0.0044
[7]
  composite z-score: -0.195
[8]
  composite z-score: 0.0588
[9]
  composite z-score: 1.23
[10]
  composite z-score: 3.08

## COC(=O)[C@@]1(Cc2ccc(F)cc2)[C@H]2c3cc(C(=O)N(C)C)n(Cc4ccc(C)c(F)c4F)c3C[C@H]2CN1C(=O)c1ccccc1
[1]
  composite z-score: 1.33
[2]
  z-score: -1.34
[3]
  composite z-score: -0.0601
[4]
  composite z-score: 1.61
[5]
  composite z-score: 0.962
[6]
  composite z-score: 0.0037
[7]
  composite z-score: 0.141
[8]
  composite z-score: -0.0053
[9]
  composite z-score: 0.692
[10]
  composite z-score: 0.298

## CCCN1C(=O)[C@@H]2Cc3c([nH]c4ccccc34)[C@@H](c3cccc(O)c3)N2C1=O
[1]
  composite z-score: 0.672
[2]
  z-score: -0.197
[3]
  composite z-score: 0.326
[4]
  composite z-score: 0.0779
[5]
  composite z-score: -0.346
[6]
  composite z-score: -0.176
[7]
  composite z-score: -0.221
[8]
  composite z-score: -0.0737
[9]
  composite z-score: -0.489
[10]
  composite z-score: 0.414

## C[C@]12C(=O)N(CCCO)[C@@H]3C(=O)N(c4ccc(Cl)cc4)CC=CC31O[C@@H]1/C=C\CCCOC(=O)C12 (stereo not given in full)
[1]
  composite z-score: -0.202
[2]
  z-score: -0.513
[3]
  composite z-score: -1.31
[4]
  composite z-score: -0.887
[5]
  composite z-score: -0.203
[6]
  composite z-score: -0.202
[7]
  composite z-score: -0.0904
[8]
  composite z-score: 0.309
[9]
  composite z-score: 2.33
[10]
  composite z-score: -0.777

## COC(=O)c1ccc(OC)c(/C=C\CC(CCc2ccccc2)OC(C)=O)c1 (stereo not given)
[1]
  composite z-score: -0.498
[2]
  z-score: -1.1
[3]
  composite z-score: -0.274
[4]
  composite z-score: -0.42
[5]
  composite z-score: -0.134
[6]
  composite z-score: -0.152
[7]
  composite z-score: -0.214
[8]
  composite z-score: -0.192
[9]
  composite z-score: -0.343
[10]
  composite z-score: 0.516

## NC(=O)[C@@H]1[C@H]2C(=O)O[C@H](c3ccccc3)[C@H](c3ccccc3)N2[C@H](c2ccccc2OCCO)[C@@]12C(=O)Nc1ccc(C#CCCO)cc12
[1]
  composite z-score: 0.42
[2]
  z-score: -1.02
[3]
  composite z-score: -0.388
[4]
  composite z-score: 0.613
[5]
  composite z-score: 0.154
[6]
  composite z-score: -0.226
[7]
  composite z-score: -0.221
[8]
  composite z-score: -0.139
[9]
  composite z-score: 0.0571
[10]
  composite z-score: 1.18

## O=C1O[C@H](c2ccccc2)[C@H](c2ccccc2)N2[C@H]1[C@@H](C(=O)N1CCN(c3ncccn3)CC1)[C@]1(C(=O)Nc3ccc(C#CCCO)cc31)[C@H]2c1ccc(OCCO)cc1
[1]
  composite z-score: 1.41
[2]
  z-score: -1.35
[3]
  composite z-score: 1.35
[4]
  composite z-score: 1.23
[5]
  composite z-score: -0.188
[6]
  composite z-score: 0.0614
[7]
  composite z-score: 0.0141
[8]
  composite z-score: 0.242
[9]
  composite z-score: 1.53
[10]
  composite z-score: 0.554

Source: PubChem BioAssay
